Test results reported in PubChem BioAssay AID1159580 (chemical genetic matrix, 2015).
About 2,000 (36%) of roughly 5,500 compounds were called active. About 18% were inconclusive and are not listed. No stated cut-off is given here; in the data, active means normalized growth mostly below about 0.91 (no sharp cut-off); inconclusive means no clear call, values can overlap the other calls; inactive means mostly above about 0.92. Some of the results follow.

Test: chemical genetic growth profiling, strain panel (AID 1159580);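 further: tested at 20 µM; growth read once vehicle control cultures reached saturation at 30 °C; 1 = growth at the plate median or of vehicle wells; lower values mean less growth of the strain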
Conditions: growth OD

Measured: normalized growth

NC1C[C@H]1c1ccccc1 (some centres not stated)
inactive: S. cerevisiae deletion strains, locus YJR075W, strain HOC1, active compounds read low 0.998 | S. cerevisiae deletion strains, locus YKL009W, strain mrt4, active compounds read low 0.989 | S. cerevisiae deletion strains, locus YKL068W, active compounds read low 0.992 | S. cerevisiae deletion strains, locus YKL085W, strain MDH1 (second series), active compounds read low 0.987 | S. cerevisiae deletion strains, locus YKL085W, strain MDH1, active compounds read low 0.987 | S. cerevisiae deletion strains, locus YKL160W, strain elf1, active compounds read low 0.964 | S. cerevisiae deletion strains, locus YKL190W, strain CNB1, active compounds read low 1.01 | S. cerevisiae deletion strains, locus YKR001C, strain vps1, active compounds read low 0.98 | S. cerevisiae deletion strains, locus YKR026C, strain gcn3, active compounds read low 0.984 | S. cerevisiae deletion strains, locus YKR091W, strain srl3, active compounds read low 0.979 | S. cerevisiae deletion strains, locus YLL001W, strain dnm1, active compounds read low 0.977 | S. cerevisiae deletion strains, locus YLL026W, active compounds read low 0.996 | S. cerevisiae deletion strains, locus YLL041C, strain sdh2, active compounds read low 1 | S. cerevisiae deletion strains, locus YLR027C, strain aat2, active compounds read low 0.987 | S. cerevisiae deletion strains, locus YLR039C, strain RIC1, active compounds read low 1.01 | S. cerevisiae deletion strains, locus YLR058C, strain SHM2, active compounds read low 1.01 | S. cerevisiae deletion strains, locus YLR102C, strain apc9, active compounds read low 0.985 | S. cerevisiae deletion strains, locus YLR113W, strain HOG1, active compounds read low 0.981 | S. cerevisiae deletion strains, locus YLR221C, strain rsa3, active compounds read low 1.01 | S. cerevisiae deletion strains, locus YLR258W, strain gsy2, active compounds read low 0.981 | S. cerevisiae deletion strains, locus YLR262C, strain YPT6 (second series), active compounds read low 0.974 | S. cerevisiae deletion strains, locus YLR262C, strain YPT6, active compounds read low 1.03 | S. cerevisiae deletion strains, locus YLR268W, strain sec22, active compounds read low 0.963 | S. cerevisiae deletion strains, locus YLR320W, strain mms22, active compounds read low 1.02 | S. cerevisiae deletion strains, locus YLR330W, strain CHS5, active compounds read low 1.01 | S. cerevisiae deletion strains, locus YLR342W, strain FKS1 (second series), active compounds read low 0.987 | S. cerevisiae deletion strains, locus YLR342W, strain FKS1, active compounds read low 0.973 | S. cerevisiae deletion strains, locus YLR357W, strain rsc2, active compounds read low 0.939 | S. cerevisiae deletion strains, locus YLR370C, strain arc18, active compounds read low 0.989 | S. cerevisiae deletion strains, locus YLR371W, strain rom2, active compounds read low 0.972 | S. cerevisiae deletion strains, locus YLR384C, strain iki3, active compounds read low 0.989 | S. cerevisiae deletion strains, locus YLR418C, strain cdc73, active compounds read low 0.962 | S. cerevisiae deletion strains, locus YML016C, strain PPZ1, active compounds read low 1.01 | S. cerevisiae deletion strains, locus YML032C, strain rad52, active compounds read low 0.985 | S. cerevisiae deletion strains, locus YML120C, strain ndi1, active compounds read low 1.01 | S. cerevisiae deletion strains, locus YML124C, strain tub3, active compounds read low 0.987 | S. cerevisiae deletion strains, locus YMR058W, strain fet3, active compounds read low 1 | S. cerevisiae deletion strains, locus YMR078C, strain ctf18, active compounds read low 0.981 | S. cerevisiae deletion strains, locus YMR125W, strain sto1, active compounds read low 0.939 | S. cerevisiae deletion strains, locus YMR129W, active compounds read low 0.998 | S. cerevisiae deletion strains, locus YMR205C, strain PFK2, active compounds read low 1.02 | S. cerevisiae deletion strains, locus YMR223W, strain ubp8, active compounds read low 0.98 | S. cerevisiae deletion strains, locus YMR231W, strain pep5, active compounds read low 0.975 | S. cerevisiae deletion strains, locus YMR263W, strain SAP30, active compounds read low 1 | S. cerevisiae deletion strains, locus YMR307W, strain GAS1, active compounds read low 0.945 | S. cerevisiae deletion strains, locus YNL067W, strain RPL9B, active compounds read low 1.01 | S. cerevisiae deletion strains, locus YNL071W, strain lat1, active compounds read low 0.984 | S. cerevisiae deletion strains, locus YNL128W, strain TEP1, active compounds read low 1.02 | S. cerevisiae deletion strains, locus YNL153C, strain GIM3, active compounds read low 0.989 | S. cerevisiae deletion strains, locus YNL183C, strain NPR1, active compounds read low 0.933 | S. cerevisiae deletion strains, locus YNL209W, strain ssb2, active compounds read low 0.977 | S. cerevisiae deletion strains, locus YNL233W, strain BNI4, active compounds read low 0.993 | S. cerevisiae deletion strains, locus YNL248C, strain rpa49, active compounds read low 0.929 | S. cerevisiae deletion strains, locus YNL250W, strain rad50, active compounds read low 0.973 | S. cerevisiae deletion strains, locus YNL271C, strain bni1, active compounds read low 0.987 | S. cerevisiae deletion strains, locus YNL298W, strain CLA4, active compounds read low 0.987 | S. cerevisiae deletion strains, locus YNL307C, strain MCK1, active compounds read low 0.988 | S. cerevisiae deletion strains, locus YNL322C, strain KRE1 (second series), active compounds read low 0.98 | S. cerevisiae deletion strains, locus YNL322C, strain KRE1, active compounds read low 1.01 | S. cerevisiae deletion strains, locus YNR049C, strain mso1, active compounds read low 0.989 | S. cerevisiae deletion strains, locus YNR052C, strain pop2, active compounds read low 0.995 | S. cerevisiae deletion strains, locus YOL006C, strain TOP1, active compounds read low 1.05 | S. cerevisiae deletion strains, locus YOL012C, strain htz1 0.845 | S. cerevisiae deletion strains, locus YOL147C, strain pex11, active compounds read low 0.983 | S. cerevisiae deletion strains, locus YOR001W, strain rrp6, active compounds read low 1.02 | S. cerevisiae deletion strains, locus YOR061W, strain CKA2, active compounds read low 1.01 | S. cerevisiae deletion strains, locus YOR069W, strain VPS5, active compounds read low 1.01 | S. cerevisiae deletion strains, locus YOR070C, strain gyp1, active compounds read low 0.992 | S. cerevisiae deletion strains, locus YOR080W, strain dia2, active compounds read low 0.993 | S. cerevisiae deletion strains, locus YOR083W, strain WHI5, active compounds read low 0.934 | S. cerevisiae deletion strains, locus YOR106W, strain vam3, active compounds read low 0.99 | S. cerevisiae deletion strains, locus YOR136W, strain idh2, active compounds read low 0.982 | S. cerevisiae deletion strains, locus YOR144C, strain elg1, active compounds read low 0.988 | S. cerevisiae deletion strains, locus YOR184W, strain ser1, active compounds read low 0.994 | S. cerevisiae deletion strains, locus YOR231W, strain MKK1, active compounds read low 0.986 | S. cerevisiae deletion strains, locus YOR265W, strain rbl2, active compounds read low 0.99 | S. cerevisiae deletion strains, locus YOR270C, strain vph1, active compounds read low 0.997 | S. cerevisiae deletion strains, locus YOR290C, strain snf2, active compounds read low 0.964 | S. cerevisiae deletion strains, locus YOR316C, strain cot1, active compounds read low 0.988 | S. cerevisiae deletion strains, locus YPL051W, strain arl3, active compounds read low 0.983 | S. cerevisiae deletion strains, locus YPL055C, strain LGE1, active compounds read low 1 | S. cerevisiae deletion strains, locus YPL078C, strain atp4, active compounds read low 0.975 | S. cerevisiae deletion strains, locus YPL106C, strain sse1, active compounds read low 0.961 | S. cerevisiae deletion strains, locus YPL240C, strain hsp82, active compounds read low 1.02 | S. cerevisiae deletion strains, locus YPL241C, strain CIN2, active compounds read low 1 | S. cerevisiae deletion strains, locus YPL256C, strain CLN2, active compounds read low 0.956 | S. cerevisiae deletion strains, locus YPR119W, strain clb2, active compounds read low 0.991 | S. cerevisiae deletion strains, locus YPR141C, strain kar3, active compounds read low 0.981 | S. cerevisiae deletion strains, locus YPR163C, strain tif3, active compounds read low 0.983 | S. cerevisiae deletion strains, locus YPR167C, strain met16, active compounds read low 0.984 | S. cerevisiae deletion strains, strain wtn01, active compounds read low 0.964 | S. cerevisiae strains, strain wild type, active compounds read low 1.01
